According to PubChem BioAssay (EPA / NIEHS):
Inconclusive results are not listed. Calls of active or inactive are those of the source. How the source made its calls, unless noted: active means hit-call score of the fitted dose curve at least 0.9, where 1 is the maximum; inactive means score below 0.9. Peptide text beside a SMILES is read from it.

Experiments:
[1] = CCTE_Mundy_HCI_Cortical_Synap_Neur_Matur_SynapseCount: CCTE's Synaptogenesis and Neurite Maturation Assay in rat cortical cells for Synapse Count, Mundy Lab (AID 2284218)
Summary of the method: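 Cells were plated, allowed 2 hr to attach, treated with AraC at DIV 5, then exposed to chemicals from DIV 7 until DIV 12. After fixation and MAP2/synaptophysin immunolabelling, synapses per neuron were quantified by automated imaging against DMSO.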

[2] = CCTE_Mundy_HCI_Cortical_Synap_Neur_Matur_NeuriteCount: CCTE's Synaptogenesis and Neurite Maturation Assay in rat cortical cells for Neurite Count, Mundy Lab (AID 2284222);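 further: exposure from day 7 to day 12 in vitro with readout at day 12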
Summary of the method: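 In this multiplexed morphology readout, rat primary cortical neurons are fixed at DIV 12 following dosing at DIV 7 and stained for MAP2, synaptophysin and nuclei. High-content image analysis yields neurite count.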

[3] = CCTE_Mundy_HCI_Cortical_Synap_Neur_Matur_CellBodySpotCount: CCTE's Synaptogenesis and Neurite Maturation Assay in rat cortical cells for Cell Body Spot Count, Mundy Lab (AID 2284223)
Summary of the method: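 Rat primary cortical cultures received AraC at DIV 5 to arrest glia, were dosed with chemical at DIV 7 with media change, and were fixed at DIV 12 (288.33 h). Synaptophysin puncta on MAP2-positive cell bodies per neuron were counted by high-content imaging versus DMSO.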

[4] = CCTE_Mundy_HCI_hNP1_Pro_ResponderAvgInten: CCTE's Proliferation Assay in human neuroprogenitor cells, Mundy Lab (AID 2284224; active means hit-call score of the fitted dose curve at least 0.9, where 1 is the maximum)
Summary of the method: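 Proliferation was scored as BrdU labelling intensity in human neural progenitors derived from WA09 embryonic cells, measured 26.25 hours after chemical dosing. Activity was fitted relative to DMSO.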

[5] = TAMU_HCS_1.5hr_SingleDonor1434_Cytotoxicity: Cytotoxicity Assessment using High-content Screening (HCS) Fluorescent Imaging for the Texas A&M University (TAMU) 1.5-hr Human Induced Pluripotent Stem Cell (iPSC)-derived Cardiotoxicity Assay (AID 2284234; active means hit-call score of the fitted dose curve at least 0.9, where 1 is the maximum)
Summary of the method: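 Nuclear counts from Hoechst 33342 imaging define cytotoxicity here, with EC10 (10% cell-count loss relative to DMSO) as point of departure. iPSC cardiomyocytes received 0.2-100 uM test chemical in 0.5% DMSO for 1.5 h at 37 C.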

[6] = CCTE_Mundy_HCI_Cortical_NOG_NeuronCount: CCTE's Neurite Outgrowth Assay in rat cortical cells for Neuron Count, Mundy Lab (AID 2284236; active means hit-call score of the fitted dose curve at least 0.9, where 1 is the maximum;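 further: neurons counted by imaging betaIII-tubulin and Hoechst stained cortical cells; cells exposed to compound for about 48 hours before fixation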)
Summary of the method: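 Read-out: neuron number by high-content imaging of betaIII-tubulin (Alexa Fluor-488) and Hoechst-labelled rat primary cortical cells.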

[7] = CCTE_Mundy_HCI_Cortical_NOG_BPCount: CCTE's Neurite Outgrowth Assay in rat cortical cells for Branch Point Count, Mundy Lab (AID 2284237)
Summary of the method: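 Measured 50.33 h after dosing, this morphology endpoint uses rat primary cortical cultures labelled for betaIII-tubulin. Branch points are quantified by high-content imaging, with DMSO as negative control and baseline.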

[8] = CCTE_Mundy_HCI_hNP1_Casp3_7: CCTE's Caspase-Glo 3/7 Assay in human neuroprogenitor cells for Apoptosis, Mundy Lab (AID 2284240)
Summary of the method: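 Apoptosis is scored by activated caspase-3/7 luminescence in WA09-derived neural progenitor cells, measured 26.5 h after chemical dosing. Values represent gain of signal relative to DMSO vehicle.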

[9] = CCTE_Mundy_HCI_hNP1_CellTiter: CCTE's Cell Titer-Glo 2 Assay in human neuroprogenitor cells for Viability, Mundy Lab (AID 2284241; active means hit-call score of the fitted dose curve at least 0.9, where 1 is the maximum)
Summary of the method: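 Human neural progenitor cells (hNP1, WA09-derived) were plated on poly-L-ornithine/laminin and grown 40 to 44 hours at 37 °C, 5% CO2 before chemical addition. Twenty-four hours later, ATP was measured by CellTiter-Glo luminescence; loss of signal versus DMSO indicates reduced viability.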

[10] = BSK_BT_PBMCCytotoxicity: PBMC Cytotoxicity Assessment in the BioMAP Diversity Plus: BT Assay (AID 2284225); conditions: primary human B cells with PBMC;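 further: PBMC viability measured by Alamar Blue dye reduction fluorescence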
Summary of the method: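 Viability by Alamar Blue reduction (6 h, ex/em 546/580 nm) after 90 h culture of SEB/TSST-1-activated PBMC (20 ng/mL each) given compound 1 h before activation. DMSO served as baseline for curve fitting.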

[11] = read-out: Secreted IgG (sIgG), gene 3500; assay: BSK_BT_sIgG: BioMAP Diversity Plus: BT Assay for Secreted IgG (sIgG) Biomarker Activity (AID 2284226); conditions: primary human B cells with PBMC
Summary of the method: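 Cells (B cells with peripheral blood mononuclear cells) are dosed, cultured 24 h, then supernatant IgG is measured by ELISA. DMSO serves as negative control; curves are fitted for signal increase.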

[12] = read-out: Interleukin 6 (IL6), IL6 (gene 3569); assay: BSK_BT_xIL6: BioMAP Diversity Plus: BT Assay for Interleukin 6 (IL6) Biomarker Activity (AID 2284228); conditions: primary human B cells with PBMC
Summary of the method: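 Human B cell plus PBMC co-culture exposed to test chemical for 24 h; secreted IL-6 quantified by Luminex xMAP bead assay. Activity fitted in the positive direction against DMSO as negative control and baseline.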

[13] = read-out: Interleukin 17A (IL17A), IL17A (gene 3605); assay: BSK_BT_xIL17A: BioMAP Diversity Plus: BT Assay for Interleukin 17A (IL17A) Biomarker Activity (AID 2284229); conditions: primary human B cells with PBMC
Summary of the method: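 B cells co-cultured with PBMC were exposed to test chemicals, and secreted IL-17A was quantified 24 h after dosing by Luminex xMAP bead immunoassay. Activity was fitted in the gain direction against DMSO as baseline.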

[14] = read-out: Tumor necrosis factor (Homo sapiens) (UniProt P01375); assay: BSK_BT_xTNFa: BioMAP Diversity Plus: BT Assay for Tumor necrosis factor alpha (TNF-alpha) Biomarker Activity (AID 2284230); conditions: primary human B cells with PBMC
Summary of the method: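 Endpoint derived in the positive direction versus DMSO vehicle. Cells: B cells together with PBMC, exposed 24 h before TNF-alpha in the medium was read on the Luminex xMAP platform.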

[15] = read-out: Vascular cell adhesion molecule 1 (VCAM1), VCAM1 (gene 7412); assay: BSK_MyoF_VCAM1: BioMAP Diversity Plus: MyoF Assay for Vascular cell adhesion molecule 1 (VCAM1) Biomarker Activity (AID 2284231); conditions: primary human lung fibroblasts
Summary of the method: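 Primary human lung fibroblasts were dosed with test chemical for 24 h, then cell-surface VCAM-1 was measured by ELISA. Activity was fitted in the positive direction against DMSO as negative control and baseline.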

[16] = read-out: Collagen I, COL1A1 (gene 1277); assay: BSK_MyoF_CollagenI: BioMAP Diversity Plus: MyoF Assay for Collagen I Biomarker Activity (AID 2284238); conditions: primary human lung fibroblasts
Summary of the method: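 Human lung fibroblasts were exposed to test chemical for 24 h, then Collagen I was quantified by ELISA. Activity was fitted in the increasing direction against DMSO as the negative control and baseline.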

[17] = BSK_BT_Bcell_Proliferation: Viability Assessment in the BioMAP Diversity Plus: BT Assay for B cell Proliferation (AID 2284227); conditions: primary human B cells with PBMC
Summary of the method: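 Using a human primary B cell–PBMC co-culture, the assay measures total protein by sulforhodamine B absorbance as a gauge of proliferation after 72 h. Analysis followed the positive fitting direction with DMSO as baseline.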

Sequence of Tumor necrosis factor (Homo sapiens) (P01375 whole entry, looked up): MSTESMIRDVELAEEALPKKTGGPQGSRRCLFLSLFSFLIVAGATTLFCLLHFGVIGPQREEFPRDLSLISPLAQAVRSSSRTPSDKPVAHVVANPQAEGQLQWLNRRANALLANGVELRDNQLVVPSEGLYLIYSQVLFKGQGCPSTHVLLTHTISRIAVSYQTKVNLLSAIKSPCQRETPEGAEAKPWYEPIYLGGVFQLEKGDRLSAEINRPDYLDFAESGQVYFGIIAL

With `COC(=O)[C@H](Cc1ccccc1)NC(=O)[C@@H](N)CC(=O)O` (H-Asp-Phe-OMe) the outcome [1] was “inactive”, the outcome [2] was “inactive” and the outcome [3] was “inactive”. For the same molecule, the outcome [4] was “inactive”, the outcome [5] was “inactive” and the outcome [6] was “inactive”. For the same molecule, the outcome [7] was “inactive”, the outcome [8] was “inactive” and the outcome [9] was “inactive”.
With `C=CC(=O)NC(C)(C)C` the outcome [10] was “inactive”, the outcome [11] was “inactive” and the outcome [12] was “inactive”. The outcome [13] was “inactive”, the outcome [14] was “inactive” and the outcome [15] was “inactive”. For the same molecule, the outcome [16] was “inactive”.
With `CC/C=C\CCOC(=O)c1ccccc1O` the outcome [10] was “inactive”, the AC50 [11] was 7.02 µM (active) and the outcome [12] was “inactive”. The outcome [13] was “inactive”, the outcome [14] was “inactive” and the AC50 [15] was 34.2 µM (active). For the same molecule, the AC50 [16] was 31.1 µM (active).
For `C=C(C)C(=O)OCCCCCCCCCCCC`, the outcome [10] was “inactive”, the outcome [11] was “inactive” and the outcome [17] was “inactive”. The outcome [12] was “inactive”, the outcome [13] was “inactive” and the outcome [14] was “inactive”. The outcome [15] was “inactive” and the outcome [16] was “inactive”.
For `C=CCCCCCCCCC=O`, the outcome [10] was “inactive”, the outcome [11] was “inactive” and the outcome [12] was “inactive”. The outcome [13] was “inactive”, the outcome [14] was “inactive” and the outcome [15] was “inactive”. For the same molecule, the outcome [16] was “inactive”.
With `CC(C)[N+](C)(CCOC(=O)C1c2ccccc2Oc2ccccc21)C(C)C` the outcome [10] was “inactive”, the outcome [11] was “inactive” and the outcome [12] was “inactive”. The outcome [13] was “inactive”, the outcome [14] was “inactive” and the outcome [15] was “inactive”. The outcome [16] was “inactive”.
For `CC=C(C)C=CC=C(C)C`, the AC50 [10] was 19.9 µM (active), the AC50 [11] was 12.3 µM (active) and the AC50 [17] was 26.9 µM (active). The AC50 [12] was 14.1 µM (active), the outcome [13] was “inactive” and the AC50 [14] was 27.7 µM (active). For the same molecule, the outcome [15] was “inactive” and the outcome [16] was “inactive”.
In the case of `CC/C=C\C/C=C\C/C=C\CCCCCCCC(=O)OC`, the AC50 [10] is reported as 17.4 µM (active), the AC50 [11] is reported as 5.15 µM (active) and the AC50 [12] is reported as 13.5 µM (active). The AC50 [13] was 12 µM (active), the AC50 [14] was 27.8 µM (active) and the AC50 [15] was 11.1 µM (active). For the same molecule, the AC50 [16] was 9.7 µM (active).
For `CCCCCCC=O`, the outcome [10] was “inactive”, the outcome [11] was “inactive” and the outcome [17] was “inactive”. For the same molecule, the outcome [12] was “inactive”, the outcome [13] was “inactive” and the outcome [14] was “inactive”. The outcome [15] was “inactive” and the outcome [16] was “inactive”.
In the case of `Oc1ccc(/C=C/c2cc(O)cc(O)c2)cc1`, the outcome [10] is reported as “inactive”, the AC50 [11] is reported as 6.86 µM (active) and the AC50 [17] is reported as 24.5 µM (active). The AC50 [12] was 35.4 µM (active), the AC50 [13] was 20 µM (active) and the AC50 [14] was 25.7 µM (active). For the same molecule, the outcome [15] was “inactive” and the outcome [16] was “inactive”.
With `CCC1(C)C(=O)N(Cl)C(=O)N1Cl` (stereo not drawn) the outcome [10] was “inactive”, the outcome [11] was “inactive” and the outcome [17] was “inactive”. For the same molecule, the outcome [12] was “inactive”, the outcome [13] was “inactive” and the outcome [14] was “inactive”. For the same molecule, the outcome [15] was “inactive” and the outcome [16] was “inactive”.
For `CCCCCC1=CCCC1=O`, the outcome [10] was “inactive”, the AC50 [11] was 20 µM (active) and the outcome [12] was “inactive”. The outcome [13] was “inactive”, the outcome [14] was “inactive” and the outcome [15] was “inactive”. The outcome [16] was “inactive”.
In the case of `C=CC(=O)OCCCCCCCC(C)C`, the outcome [10] is reported as “inactive”, the AC50 [11] is reported as 20 µM (active) and the outcome [12] is reported as “inactive”. The outcome [13] was “inactive”, the outcome [14] was “inactive” and the outcome [15] was “inactive”. The outcome [16] was “inactive”.
